This is a sample that favours compounds with a hit; in the whole collection about 9.2% have one here.
ELG1 DNA repair: blocks ELG1-dependent DNA repair in HEK293T cells. HEK293T ELG1-luciferase reporter, luminescence, 16 h; DNA damage induced by 5-fluorouridine. 330,000 tested, 2.3% active. Potency, µM (doses to about 46.1 µM), actives largely listed as inhibitors. AID 504467; further: nearly all actives have a fitted effect of over 55% in size
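Cells (2,000 per well) received 5-fluorouridine plus test compound or DMSO and were incubated 16 hr at 37 °C, 5% CO2. Luciferase activity was read by luminescence 30 min after ONE-Glo addition; signal suppression marked inhibition of damage-induced ELG1 function.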
SMN2 splice up: increases expression of the SMN2 splice variant. HEK293 SMN2-luciferase splicing reporter, luminescence, 30-36 h. 210,000 tested, 2.8% active. Potency, µM (top dose mostly 46.1 µM), hits mostly activators; further: nearly all actives have a fitted effect of over 55% in size
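HEK293 cells carry an SMN2 […]–luciferase reporter in which exon 7 inclusion puts luciferase in frame. Cells were plated 10-12 h before compound addition, then incubated 30-36 h at 37C. ONE-Glo luminescence was read; sodium butyrate at 4.5 mM final served as control.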
ELG1 genotoxic: inducers of genotoxicity in HEK293T ELG1-luciferase cells | HEK293T ELG1-luciferase reporter, luminescence, 16 h | Potency, µM (titrated, usually from 46 µM), most hits filed as activators | 330,000 tested, 1.3% active | AID 504466; further: nearly all actives have a fitted effect of over 60% in size
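Step 1: seed 2,000 HEK293T ELG1-luciferase cells per well. Step 2: add compound or DMSO, incubate 16 hr at 37 °C. Step 3: ONE-Glo, 30 min at room temperature, read luminescence.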
FLuc modulator: firefly luciferase modulation, counter-screen for miR-21 project; P08659; purified FLuc, Km substrates, luminescence inhibition; 360,000 tested, 6.9% active; Potency, µM (highest dose often 57.5 µM), actives largely listed as inhibitors; further: nearly all actives have a fitted effect of over 55% in size
Target sequence (P08659 whole entry, looked up): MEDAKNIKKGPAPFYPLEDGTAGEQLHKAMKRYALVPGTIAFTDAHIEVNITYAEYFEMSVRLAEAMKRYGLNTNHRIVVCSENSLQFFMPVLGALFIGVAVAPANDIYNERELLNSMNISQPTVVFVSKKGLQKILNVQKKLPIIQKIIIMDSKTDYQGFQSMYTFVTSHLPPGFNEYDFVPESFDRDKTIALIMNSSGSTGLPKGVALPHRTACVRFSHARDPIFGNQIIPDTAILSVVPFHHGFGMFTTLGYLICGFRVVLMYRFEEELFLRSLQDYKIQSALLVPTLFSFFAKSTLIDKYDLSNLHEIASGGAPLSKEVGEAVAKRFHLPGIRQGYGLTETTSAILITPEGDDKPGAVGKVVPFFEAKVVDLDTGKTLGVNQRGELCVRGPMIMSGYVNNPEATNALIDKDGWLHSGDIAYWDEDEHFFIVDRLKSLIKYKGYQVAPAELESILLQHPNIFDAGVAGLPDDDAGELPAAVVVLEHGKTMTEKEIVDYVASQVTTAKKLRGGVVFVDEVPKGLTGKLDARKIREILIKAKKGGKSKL
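Purified P. pyralis luciferase (10nM final) with 10uM D-luciferin and 10uM ATP (Km levels) in 50mM Tris acetate pH 7.5, 10mM Mg acetate, 0.01% Tween-20, 0.05% BSA; qHTS 6-point titration, ~60 µM downward; luminescence read.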
NPC1 promoter act: NPC1 promoter activation. Huh7 NPC1 promoter luciferase reporter, 24 h. AID 485313. 320,000 tested, 2.4% active. Potency, µM (top dose mostly 9.22 µM), usual class: activators; further: nearly all actives have a fitted effect of over 60% in size
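Compounds in DMSO were transferred onto Huh7 NPC1-luciferase reporter cells pre-incubated 2 h; after 24 h at 37 °C, Amplite reagent was dispensed and luminescence recorded 10 min later.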
Rab9 promoter act: activates the Rab9 promoter; Huh7 Rab9 promoter-luciferase reporter, luminescence, 24 h; Potency, µM (series often up to 9.22 µM), actives largely listed as activators; 320,000 tested, 2.8% active; further: nearly all actives have a fitted effect of over 60% in size
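Using Huh7 cells stably transfected with Rab9 promoter–luciferase, compounds were incubated 24 h at 37 °C, 5% CO2; luciferase luminescence was read 10 min after reagent addition.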
A number is an active result; n = inactive; u = inconclusive; x = no result given; [ ] = another dose, or the depositor's remark. The call rests on the fitted dose curve; in most records, active means well fitted curve in the direction sought with a large enough effect; inconclusive means small, poorly fitted or top-dose-only effect, or another doubt; inactive means no such curve, though single readings can be large; an effect the other way counts as inactive or inconclusive.

SMILES | ELG1 DNA repair | SMN2 splice up | ELG1 genotoxic | FLuc modulator | NPC1 promoter act | Rab9 promoter act
CCCc1ccc(C(=O)/C=C/N(C)C)cc1 | u | x | 9.2µM | 5.36µM | 1.12µM | 1.41µM
COc1cc(C(=O)NCC(=O)Nc2ccc(F)c(F)c2)ccc1OCC(=O)N1CCOCC1 | n | x | n | n | n | n
COc1ccc(NC(=O)c2cc(-c3ccccc3O)n[nH]2)cc1Cl | u | x | n | n | n | n[1.84 µM]
Cc1cc(NCc2ccccn2)n2nc(C)c(-c3ccc(Cl)cc3)c2n1 | 26µM | x | n | u | n | n
COc1ccccc1CNC(=O)CCCCn1c(=O)c2ccccc2n(CC(=O)Nc2c(C)cc(C)cc2C)c1=O | x | n | x | n | x | x
COc1cc(/C=N/NC(=O)c2cc(-c3ccccc3)nc3ccccc23)ccc1O | u | x | n | 11µM | n | n
CCOC(=O)C1(Cc2ccccc2C)CCCN(C(=O)c2ccc3nccnc3c2)C1 (centres undefined) | 23.1µM | x | n | n | n | n
COc1cc2nc(-c3ccccc3C)oc(=O)c2cc1OC | n | x | n | u | n | n
COc1ccccc1N1CCN(CCCCOc2ccc(C)cc2C)CC1 | n | x | n | n | n | n
Cc1nc(NC(=O)CC(C)C)sc1-c1csc(Nc2ccc(Cl)cc2Cl)n1 | 15µM | n | n | u | n | n
COc1ccccc1CNC(=O)CSc1ccsc1[N+](=O)[O-] | u | n | n | u | u | 3.5µM
CCCCCCCCCCCCCCCCCC(=O)NCC(COP(=O)([O-])OCC[N+](C)(C)C)OCC (centres undefined) | x | n | x | x | n | n
Cn1c(Cc2ccccc2)nnc1SCC(=O)Nc1ccc(N2CCOCC2)cc1 | u | x | n | u | n | n
COc1ccc(-c2nnc(SCC(=O)Nc3cccc(Cl)c3)o2)cc1 | u | 13µM | u | n | u | 2µM
CN(C)S(=O)(=O)c1ccc(C(=O)Oc2ccccc2)cc1 | n | u | n | n | n | n
NC(=O)C1CC(=O)N(c2ccc(OCc3ccc(Cl)cc3)cc2)C1 (centres undefined) | u | x | u | 8.5µM | 2.8µM | 2.8µM
Cc1ccc(N/C=C(/C#N)c2ccsc2)cc1 | x | u | x | 17µM | x | x
COC(=O)/C=C1\NCCNC1=O | n | x | n | n | n | n
Oc1[nH]c2ccccc2c1N=Nc1nc(Nc2ccccc2)nc(N2CCOCC2)n1 | 3.7µM | x | n | u | n | n
COc1ccc(C(C)=O)cc1CSc1nc(Nc2ccc(F)c(F)c2)c2ccccc2n1 | x | x | x | n | x | x
O=C(O)c1cccc(COc2ccc(CO)cc2Cl)c1 | u | 0.0398µM | u | 0.0213µM | 1.26µM | 1.26µM
COc1ccc(OC)c(N/C=C/C(=O)c2ccc(OC)c(OC)c2)c1 | n | x | u | 19µM | n | n
CN(C)c1cc2c(cc1NC(=O)c1ccc(F)cc1)n(C)c(=O)n2C | x | n | x | n | x | x
COc1ccc(CCC(=O)NNC(=O)Nc2ccccc2Cl)cc1 | n | x | n | n | n | n
CC1CCN(c2nc3ccc(C(=O)NCc4ccccc4Cl)cc3s2)CC1 | x | n | x | 6.7µM | x | x
CCOC(=O)c1c(C)[nH]c(CCC(=O)NCc2cccc(C)c2)c1C | x | x | x | n | x | x
O=C(Nc1cccc2ccccc12)c1ccc(OC(=S)N2CCOCC2)cc1 | n | n | n | 10.7µM | n | n
CCOCCn1c(=O)c2c(nc3n2CCN3c2ccc(C)c(C)c2)n(C)c1=O | x | x | x | n | n | n

Screening results: PubChem, National Center for Advancing Translational Sciences (NCATS)
